Source: PubChem
3T3 cytotox: NIH 3T3 cell cytotoxicity; NIH 3T3 viability, CellTiter-Glo ATP luminescence, 48-72 h; Potency, µM (top dose mostly 96.7 µM), usual class: inhibitors; 4.3% of 94,000 active; AID 1345082; note: nearly all actives have a fitted effect of over 55% in size
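ATP-dependent luminescence (CellTiter-Glo) served as the viability signal for NIH 3T3 cells treated with compound for 48 or 72 hr at 37 °C.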
GPT2 inhibitor: GPT2 alanine aminotransferase inhibition. Recombinant GPT2, coupled pyruvate oxidase/HRP Amplex Red fluorescence. Potency, µM (highest dose often 57.7 µM), most hits filed as inhibitors. 0.25% of 100,000 active; note: nearly all actives have a fitted effect of over 60% in size
Target sequence (Q8TD30 whole entry, looked up): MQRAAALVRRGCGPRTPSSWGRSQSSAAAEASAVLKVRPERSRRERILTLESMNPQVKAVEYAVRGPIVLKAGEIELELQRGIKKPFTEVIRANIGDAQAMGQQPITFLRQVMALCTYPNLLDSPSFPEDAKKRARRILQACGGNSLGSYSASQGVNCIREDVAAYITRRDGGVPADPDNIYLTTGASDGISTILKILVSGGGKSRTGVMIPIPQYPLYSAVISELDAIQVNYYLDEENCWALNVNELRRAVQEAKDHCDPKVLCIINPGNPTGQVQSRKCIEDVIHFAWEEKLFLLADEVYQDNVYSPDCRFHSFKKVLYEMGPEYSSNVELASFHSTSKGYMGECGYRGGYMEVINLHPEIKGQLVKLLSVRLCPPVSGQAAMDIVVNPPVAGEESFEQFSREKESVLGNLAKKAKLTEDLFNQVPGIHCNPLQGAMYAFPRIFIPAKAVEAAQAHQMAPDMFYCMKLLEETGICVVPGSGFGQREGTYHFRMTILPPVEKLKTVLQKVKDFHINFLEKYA
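Fluorescence read-out: pyruvate from GPT2 turnover coupled to pyruvate oxidase, HRP and Amplex Red (0.2mM ThPP, 0.2U/mL PO and HRP, 50uM Amplex final). Substrates 250uM a-KG, 2mM L-alanine; enzyme 10ng/uL; 30 min RT.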
Luciferase inh: Photinus pyralis luciferase inhibition | P08659 | purified P. pyralis luciferase, luminescence, biochemical | Potency, µM (doses to about 115 µM), usual class: inhibitors | 2.5% of 76,000 active; note: nearly all actives have a fitted effect of over 65% in size
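Biochemical qHTS: compound (6-point titration) added to 10uM D-luciferin plus 10uM ATP in Tris acetate pH 7.5 buffer with Mg, Tween-20 and BSA, then purified enzyme at 10nM; light output imaged.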
hNpr1 antagonist: antagonists of human natriuretic peptide receptor Npr1 | AID 1347048 | HEK293 hNpr1 GloSensor cGMP, ANP-stimulated luminescence | P16066 | 1.6% of 76,000 active | Potency, µM (top dose mostly 46.3 µM), usual class: inhibitors; calls by dose curve; note: nearly all actives have a fitted effect of over 60% in size
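Compound pre-incubated 30 min at room temperature on GloSensor-loaded HEK293 cells stably carrying hNpr1 and the pGS-40F cGMP biosensor. Stimulation uses hNppA at 0.1 nM final; luminescence is taken at baseline and 20 min post-agonist.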
HEK293 tox: kills HEK 293 cells; HEK 293 viability, ATP luminescence (CellTiter-Glo), 48-72 h; 6.6% of 94,000 active; Potency, µM (top dose mostly 115 µM), usual class: inhibitors; note: nearly all actives have a fitted effect of over 60% in size
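HEK 293 cells seeded at 250 cells/well were exposed to compound for 48 or 72 hr at 37 degree Celsius. Viability taken as ATP content by CellTiter-Glo luminescence.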
Each line names hits and unclear results; the compound was inactive in the other large screens; ! = not confirmed by another sample. Shown are actives, neighbours in structure and some others; about 10% of the full set was active somewhere. Unless noted, calls come from the whole dose curve; as a rule, active = well fitted curve in the direction sought with a large enough effect; inconclusive = small, poorly fitted or top-dose-only effect, or another doubt; inactive = no such curve, though single readings can be large; an effect the other way counts as inactive or inconclusive.

COc1cccc(C(=O)N(C)C(C)c2cccs2)c1 (centres undefined)	none
Cc1cccc(NC(=O)Nc2ccc(C)n(CC(=O)Nc3ccc(C)c(C)c3)c2=O)c1	3T3 cytotox 32µM, HEK293 tox 28µM
COc1ccc(NC(=O)N2C[C@@H](F)C[C@H]2C(=O)N2CCCCC2)cc1F	none
CN1CCC(Cn2ccc3c(N4CCOCC4)nc(-c4cccc(N5CCOCC5)c4)cc32)CC1	3T3 cytotox 31.6µM, HEK293 tox inconclusive
CCC(=O)N1CCc2sc(C(=O)NC3CCN(Cc4ccccc4)CC3)cc2C1	HEK293 tox inconclusive
COc1ccccc1-c1cc(N2CCN(c3ccccn3)CC2)c2onc(C)c2n1	3T3 cytotox inconclusive, HEK293 tox inconclusive
CN1CC2(CCCN(CC3CC3)C2)c2cc(C(=O)NCCOc3ccccc3)ccc21 (centres undefined)	3T3 cytotox 79µM, HEK293 tox 100µM
Cc1cc(C)cc(C(=O)N2CCN(c3cc(-c4ccc(Cl)cc4)[nH]n3)CC2)c1	3T3 cytotox 40µM, hNpr1 antagonist inconclusive, HEK293 tox 40µM
CCCNC(=O)NC[C@@H]1C=C(C)[C@H](Cc2nc3ccccc3[nH]2)C[C@H]1C(C)C	3T3 cytotox 35.5µM, hNpr1 antagonist inconclusive, HEK293 tox 100µM
O=C1CCC(CNC(=O)c2nc(-c3ccccc3)cc3[nH]ccc23)N1 (centres undefined)	3T3 cytotox inconclusive
CCC(=O)N1CCN(c2nc3c(s2)CC(C(=O)Nc2ccc4c(c2)OCO4)CC3)CC1 (centres undefined)	3T3 cytotox inconclusive, HEK293 tox 14µM
Cc1ccccc1-c1cc2c(nc1-c1ccccc1)nc(C(=O)NCCN(C)C)n2C	3T3 cytotox 25µM, hNpr1 antagonist inconclusive, HEK293 tox 35µM
CCN(C(=O)CN1C(=O)C(c2ccccc2)=NC12CCCCC2)c1cccc(C)c1	3T3 cytotox inconclusive, HEK293 tox 40µM
Cc1cc(C)c(CNC(=O)c2nc(-c3ccccc3)cc3c2ccn3C(C)C)c(=O)[nH]1	3T3 cytotox inconclusive, HEK293 tox inconclusive
COc1ccc(CN2CC3(CCN(C(=O)c4ccc(F)c(Cl)c4)CC3)C2=O)cc1	3T3 cytotox inconclusive, HEK293 tox inconclusive
COc1cncc(Nc2cnc3ccc(-c4ccc(OC)nc4)nn23)c1	GPT2 inhibitor inconclusive, HEK293 tox inconclusive
O=C(CN1C(=O)NC(c2ccc(Cl)cc2)C2=C1COC2=O)Nc1ccc2c(c1)OCO2 (centres undefined)	3T3 cytotox inconclusive, HEK293 tox inconclusive
CCOc1ccccc1CNC(=O)c1cc2cn(C3CCCC3)cc2s1	3T3 cytotox inconclusive, GPT2 inhibitor inconclusive, HEK293 tox inconclusive
c1ccc(OCc2noc(-c3ccc(NC4CCSC4)nc3)n2)cc1 (centres undefined)	3T3 cytotox inconclusive, Luciferase inh inconclusive, HEK293 tox inconclusive
O=C(Nc1cnc(-c2ccc(Cl)cc2)nc1)c1ccccc1F	Luciferase inh 0.79µM
COCc1ccc2c(c1)c(OC(C)(C)C(=O)Nc1cccnc1)nn2Cc1ccccc1	3T3 cytotox inconclusive, HEK293 tox inconclusive
COc1ccc(-n2ccnc2CN2CCN(CC=C(C)C)C(CCO)C2)cc1 (centres undefined)	3T3 cytotox inconclusive
O=C(C1CCCN(c2nccc(Nc3ccccc3F)n2)C1)N1CCCC1 (centres undefined)	3T3 cytotox 32µM, GPT2 inhibitor inconclusive, HEK293 tox 45µM (no result: Luciferase inh, hNpr1 antagonist)
COc1cc(-c2ccnc3nc(Cc4ccc(F)cc4)nn23)cc(OC)c1OC	3T3 cytotox inconclusive, HEK293 tox 32µM
N#Cc1cccnc1-c1ccc(C(=O)N2CCC(N[S+](=O)([O-])c3cccc(C(F)(F)F)c3)CC2)cc1	3T3 cytotox inconclusive, HEK293 tox inconclusive (no result: Luciferase inh, hNpr1 antagonist)
COCCOC(=O)C1=C(C)N=C2SC=C(CC(=O)NCCc3ccccc3)N2C1c1ccccc1 (centres undefined)	3T3 cytotox inconclusive, HEK293 tox 50µM
O=C(NCCCc1ccccc1)c1ccc2nnc(-c3ccc(Cl)cc3)n2c1	3T3 cytotox inconclusive, HEK293 tox inconclusive (no result: Luciferase inh, hNpr1 antagonist)
CN1CCC(N2CC[C@H](c3nc4ccc(C(F)(F)F)cc4[nH]3)C2)CC1	3T3 cytotox 89µM, HEK293 tox inconclusive
COc1cc(OC)c(CNC(=O)c2c(C)noc2-c2ccc(OC(F)(F)F)cc2)c(OC)c1	3T3 cytotox inconclusive, HEK293 tox 40µM
CC1(C)[C@H](Cc2cc(CN3CCOCC3)on2)C[C@@H]1NCc1ccccc1O	3T3 cytotox inconclusive, HEK293 tox inconclusive
O=C(c1nc2ncccn2n1)N1CCCn2cc(-c3ccccc3)nc21	HEK293 tox inconclusive
CCC(=O)N1CCN(c2nc3c(s2)CC(C(=O)Nc2ccc(F)cc2)CC3)CC1 (centres undefined)	3T3 cytotox 32µM, hNpr1 antagonist inconclusive, HEK293 tox 13µM
CN(C)c1cccc(C(=O)NC2CCCN(c3cc(-c4ccc(Cl)cc4)[nH]n3)C2)c1 (centres undefined)	3T3 cytotox inconclusive, Luciferase inh inconclusive, HEK293 tox inconclusive
O=C([C@H]1CCCN1C(=O)c1ccc(Cl)cn1)N1CCC(N2CCOC2=O)CC1	none (no result: Luciferase inh, hNpr1 antagonist)
COc1ccccc1-c1cnc2n[nH]c(-c3ccccc3)c2n1	3T3 cytotox 79µM, HEK293 tox inconclusive
O=C(Cc1cccnc1)N1CC(Oc2ccccc2-c2nc(-c3cnccn3)no2)C1	none (no result: Luciferase inh, hNpr1 antagonist)
COC(=O)CNC(=O)C1CCCN1Cc1cccc(-c2ccc(C)c(Cl)c2)c1 (centres undefined)	3T3 cytotox inconclusive, HEK293 tox 39.8µM (no result: GPT2 inhibitor, Luciferase inh, hNpr1 antagonist)
O=c1cc(-c2ccncc2)oc2c(-c3ccccc3Oc3ccccc3)nccc12	3T3 cytotox inconclusive, HEK293 tox inconclusive
COc1cccc(-c2cccc(C(=O)N3CCN(C(=O)c4ccc(C)cc4)CC3)c2)c1	3T3 cytotox inconclusive, HEK293 tox inconclusive (no result: Luciferase inh, hNpr1 antagonist)
COC(=O)[C@@H]1Cc2c([nH]c3ccccc23)[C@H]2C[C@@H](NCCc3cnc[nH]3)C[C@@H](c3ccccc3F)N21	3T3 cytotox 28µM, HEK293 tox 25µM
O=C1NCc2ccccc2CC12CCN(Cc1ccc3ccccc3c1)C2 (centres undefined)	3T3 cytotox inconclusive, HEK293 tox inconclusive (no result: Luciferase inh, hNpr1 antagonist)
Cc1ccc(S(=O)(=O)N(C)C2CCCc3ccccc32)cc1 (centres undefined)	3T3 cytotox inconclusive, HEK293 tox 89µM
CCC(C)NC(=O)c1cc(-c2cccc(OC)c2)nc2c1cnn2C (centres undefined)	3T3 cytotox inconclusive, HEK293 tox 100µM! (no result: GPT2 inhibitor, Luciferase inh, hNpr1 antagonist)
O=C(NCCCc1ccccc1)c1ccc2nc(-c3ccccn3)oc2c1	3T3 cytotox inconclusive, HEK293 tox inconclusive (no result: Luciferase inh, hNpr1 antagonist)
O=C(NCCCc1ccccc1)c1ccc2nc(-c3cccnc3)oc2c1	none (no result: Luciferase inh, hNpr1 antagonist)
O=c1cc(-c2cccnc2)oc2c(NCc3ccc(F)cc3)nccc12	3T3 cytotox 50µM
Cc1ccc(C(=O)N2CCOc3ccc(NC(=O)C4CC4)cc3C2)cn1	none (no result: Luciferase inh, hNpr1 antagonist)
COc1cccc(-c2ccc(CN3CCCC3C(=O)NCc3ccc(C(F)(F)F)cc3)cc2)c1 (centres undefined)	3T3 cytotox inconclusive, HEK293 tox 35µM (no result: Luciferase inh, hNpr1 antagonist)
Cc1cc(C(=O)N2CCC3(CC2)c2[nH]c4ccccc4c2CCN3C)n(C)n1	HEK293 tox 40µM
O=C(CCc1ccccc1)N1CCNc2cnc(Nc3ccc(-n4ccnc4)cc3)nc2C1	3T3 cytotox inconclusive, HEK293 tox inconclusive
CN(C)CCCOCC1(C)COc2ccc(C(=O)Nc3cccc(Cl)c3)cc2N1 (centres undefined)	3T3 cytotox inconclusive, HEK293 tox 35µM
CC1(C)[C@H](Cc2cc(CN3CCCCC3)on2)C[C@@H]1NCc1ccccn1	3T3 cytotox 112µM, HEK293 tox inconclusive
